# According to PubChem BioAssay (NCI):
# About 83,000 compounds went through this panel and 20% of them were active in at least one assay; those are over-represented in the sample as a whole.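 In brief: 96-well plates, 48 h treatment, single concentration, percent growth endpoint.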 Unmarked numbers belong to inactive results. Activity calls are given as the source filed them. The calls were made as follows: active = growth percent below 10; inactive = the rest.
# Experiments:
# Experiment in all cases: NCI-60 one-dose screen, 48 h (100 = growth as untreated, 0 = no growth, -100 = all killed)
# Conditions in all cases: 10 µM unless noted
# [1] = system: HCT-15 colon
# [2] = system: HT29 colon
# [3] = system: SNB-75 CNS
# [4] = system: SNB-19 CNS
# [5] = system: U251 CNS
# [6] = system: PC-3 prostate
# [7] = system: UACC-62 melanoma
# [8] = system: LOX IMVI melanoma
# [9] = system: SK-MEL-28 melanoma
SMILES,growth [1],growth [2],growth [3],growth [4],growth [5],growth [6],growth [7] [%],growth [8],growth [9]
COc1ccc(-c2cc(=O)oc3ccc(Cl)cc23)cc1F,11.7%,-5.75% (active),46%,23.5%,4.46% (active),11%,30.1,21.9%,59.5%
COc1cccc(-c2nn(-c3ccccc3)cc2-c2ccnc(NCCNS(=O)(=O)c3cccc(F)c3)c2)c1,24.3%,16.9%,70.6%,37.2%,27%,19.1%,,38.3%,
C=C(C)[C@@H]1CC[C@]2(C=O)CC[C@]3(C)[C@H](CC[C@@H]4[C@@]5(C)C/C(=C/c6cccnc6)C(=O)C(C)(C)[C@@H]5CC[C@]43C)[C@@H]12,57.6%,72%,101%,84.4%,73.4%,41.8%,61.5,,93.3%
COc1cc2ncnc(Nc3ccc(OCc4cccc(F)c4)c(Cl)c3)c2cc1NC(=O)C1CCCC1,80.2%,82.3%,69.2%,83.3%,91.8%,63.3%,,87.5%,90.1%
Cc1ccc2[nH]cc(-c3nc(-c4cn(C)c5ncccc45)cs3)c2c1,83%,74.6%,85%,109%,94.8%,57%,,,90.6%
NCCn1cc(-c2nc(-c3c[nH]c4ncccc34)cs2)c2cc(Br)ccc21,27.1%,31%,72.7%,79.3%,67.9%,59.9%,,82.6%,99.4%
CC[C@H](CC[C@@H](C)[C@H]1CC[C@H]2[C@@H]3/C(=C/c4cccnc4)C(=O)C4=CC(=O)CC[C@]4(C)[C@H]3CC[C@]12C)C(C)C,78.9%,81.4%,110%,88.6%,0.689% (active),66.7%,76.6,,75.7%
C=C(C)[C@@H]1CC[C@]2(C(=O)N3CCN(CC)CC3)CC[C@]3(C)[C@H](CC[C@@H]4[C@@](C)(CCC(=O)N5CCN(CC)CC5)[C@H](C(=C)C)CC[C@]43C)[C@@H]12,9.11% (active),17.3%,69.2%,85.1%,40.6%,32.5%,,,55.8%
CC(=O)Nc1cc(F)cc(C(F)(F)F)c1Cl,102%,101%,83.2%,106%,105%,95.7%,102,92.1%,101%
Cn1cc(-c2csc(-c3cn(CCCN4CCCCC4)c4ccc(Br)cc34)n2)c2cccnc21,-78.2% (active),-72.8% (active),63.6%,-45.3% (active),-80.6% (active),-8.66% (active),,-71.4% (active),-86.6% (active)
COc1ccc(C(=O)c2cc(OC)c(OC)c(OC)c2)cc1/C=C/C(=O)c1cc(OC)c(OC)c(OC)c1,64.7%,82.7%,65.4%,92.7%,86.4%,86.5%,,79%,91.3%
Cn1cc(-c2csc(-c3cn(CCCN4CCCCC4)c4ccc(F)cc34)n2)c2cccnc21,77.5%,75.2%,77.2%,90.3%,85.2%,71.5%,,85.4%,-78.9% (active)
O=C1c2cc3c(cc2-c2c1c1ccc(Cl)cc1c(=O)n2C[C@H](O)[C@@H](O)[C@H](O)CO)OCO3,0.364% (active),-14.4% (active),-1.89% (active),7.77% (active),-26.9% (active),12.7%,,-18.5% (active),-18.8% (active)
Brc1ccc2[nH]cc(-c3nc(-c4c[nH]c5ncccc45)cs3)c2c1,-32.3% (active),9.69% (active),37.3%,68.8%,27.7%,38.1%,41.9,,71.6%
COc1cccc(NC(=O)c2sc3nc4c(cc3c2N)C(=O)CCC4)c1,15.7%,4.77% (active),-0.688% (active),41.6%,14.3%,10.5%,34.5,,62.9%
COc1cc(-c2cc3ncccc3c3nc(OCCN(C)C)c4cccnc4c23)cc(OC)c1OC,23.1%,9.99% (active),-36.8% (active),15%,11.8%,16.2%,,-43.5% (active),
C#CCn1c2c(c3ccccc31)C[C@]1(C)[C@H]3CC[C@@H]4[C@@H]5C(=CCC[C@H]5C(=C)C)CC[C@@]4(C)[C@]3(C)CC[C@H]1C2(C)C,104%,104%,90.3%,100%,106%,97.3%,95.2,,106%
COc1cc2c(cc1OC)C(=O)/C(=C/c1cc(-c3ccc4c(c3)OCO4)n[nH]1)C2,-39.9% (active),-29.5% (active),-4.64% (active),9.31% (active),-75.5% (active),-65.7% (active),25.8,,0.563% (active)
Cn1cc(-c2nc(-c3c[nH]c4ncccc34)cs2)c2cc(Br)ccc21,64.2%,70.5%,80.5%,108%,72.9%,76.7%,80.5,,102%
C=C(C)[C@@H]1CC[C@]2(C)CC[C@]3(C)[C@H](CC[C@@H]4[C@@]5(C)CCCNC(C)(C)[C@@H]5CC[C@]43C)[C@@H]12,19.2%,3.37% (active),85.9%,96.3%,11.9%,78.9%,105,,105%
